# According to PubChem BioAssay AID624330 (Southern Research Specialized Biocontainment Screening …, 2012):
# The campaign covered roughly 340,000 compounds. About 2,100 (0.62%) were called active. A selection follows. Measured potencies and affinities stand elsewhere. Values without a mark were called inactive.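 The calls were made as follows: active = first-screen hits whose inhibition reached a set limit at any dose in the follow-up dose series; inconclusive = inhibition above the set first-screen limit but never retested; inactive = the rest.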
# Target: Rac GTPase-activating protein 1 (Homo sapiens) (UniProt Q9H0H5)
# Sequence (Q9H0H5 whole entry, looked up): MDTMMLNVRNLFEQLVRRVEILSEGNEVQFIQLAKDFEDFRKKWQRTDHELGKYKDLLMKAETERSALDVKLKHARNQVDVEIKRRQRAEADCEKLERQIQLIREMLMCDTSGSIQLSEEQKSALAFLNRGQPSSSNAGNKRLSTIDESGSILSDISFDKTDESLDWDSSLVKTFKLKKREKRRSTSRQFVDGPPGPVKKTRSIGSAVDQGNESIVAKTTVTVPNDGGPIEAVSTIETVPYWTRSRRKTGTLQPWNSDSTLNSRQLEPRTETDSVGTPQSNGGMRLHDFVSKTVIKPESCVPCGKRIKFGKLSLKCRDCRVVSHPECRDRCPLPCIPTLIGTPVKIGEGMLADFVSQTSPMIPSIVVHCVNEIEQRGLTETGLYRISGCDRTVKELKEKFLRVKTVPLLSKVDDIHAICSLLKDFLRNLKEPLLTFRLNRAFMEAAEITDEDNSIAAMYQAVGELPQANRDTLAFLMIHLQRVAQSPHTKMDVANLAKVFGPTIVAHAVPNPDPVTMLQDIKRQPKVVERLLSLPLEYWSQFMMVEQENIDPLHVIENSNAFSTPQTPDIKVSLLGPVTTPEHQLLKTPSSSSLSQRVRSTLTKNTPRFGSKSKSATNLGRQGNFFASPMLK
# Assay: MgcRacGAP GTPase-activating activity inhibitors, confirmation, biochemical, ADP Hunter fluorescence, primary and confirmatory (AID 624330);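 also: fluorescence reports GDP produced by GAP-driven GTP hydrolysis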
# Details: MgcRacGAP-stimulated Rac1 GTP hydrolysis, at 30 µM, stronger effect = higher value, GST-tagged Rac1 F28L mutant substrate
row,SMILES,inhibition
1,COc1ccc(N=Cc2cc(Cl)ccc2O)cc1Cl,15.8%
2,Oc1ccc(Cl)cc1C=Nc1ccc(Br)cc1,7.16%
3,Fc1ccc(C2=Nn3c(nnc3-c3ccco3)SC2)cc1,1.81%
4,c1ccc(C2=Nn3c(nnc3-c3ccco3)SC2)cc1,18%
5,CN(CC(=O)NCc1ccncc1)S(=O)(=O)c1cc(Cl)ccc1Cl,1.23%
6,COc1ccc(NC(=O)c2c[nH]c(=O)n(-c3ccc(C)c(C)c3)c2=O)cc1OC,-10.4%
7,CC1=NN(c2ccccc2)C(=O)C1c1ccccc1 (stereo unspecified),26.3%
8,CC1=NN(c2ccccc2)C(=O)C1(C)C,12.1%
9,COc1ccc(CNC(=O)CSc2nnc3c(n2)[nH]c2ccccc23)cc1,3.19%
10,CSc1ncnc2c1ncn2CCCNCc1ccccc1,17.1%
11,Cc1ccc(NCCCn2cnc3c(OCc4ccccc4)ncnc32)cc1C,26.1%
12,CSc1ncnc2c1ncn2CCCNCCCc1ccccc1,17.5%
13,COc1ncnc2c1ncn2CCCNCc1ccccc1,20.3%
14,CCOCCCNC(=O)c1cc(Cl)c(NC(=O)C2=C(C)OCCS2)cc1OC,9.37%
15,OCC[C@H]1C[C@@H](O)[C@H](O)[C@]2(CCc3ccccc3CO2)O1,-0.41%
16,CN1CCN(c2cc(N3CCN(C(=O)c4ccco4)CC3)c3c4c(onc24)-c2ccccc2C3=O)CC1,14.2%
17,CCN1CCN(c2cc(N3CCN(C(=O)c4ccco4)CC3)c3c4c(onc24)-c2ccccc2C3=O)CC1,25.5%
18,Cc1nc(NC(=O)CCCC(=O)Nc2nc(C)c(C)s2)sc1C,3.32%
19,CCc1cc(=O)oc2c(C)c(OC(C)C(=O)NCC3CCC(C(=O)O)CC3)ccc12 (stereo unspecified),0.46%
20,CCN(C(=O)Cn1cc(C(=O)C(=O)N2CCOCC2)c2ccccc21)c1ccccc1,7.38%
21,C=C(CC)C(=O)c1ccc(OCC(=O)O)c(Cl)c1Cl,4.69%

row,SMILES,inhibition
1,O=C(O)COc1ccc2nsnc2c1Cl,6.84%
2,CN1CCN(C(=O)CN(CCc2ccccc2)S(C)(=O)=O)CC1,1%
3,CS(=O)(=O)Nc1cccc(C2=NN(C(=O)c3cccc([N+](=O)[O-])c3)C(c3cccs3)C2)c1 (stereo unspecified),7.25%
4,CC1(C)CC(CC(=O)Nc2ccccn2)C(=O)O1 (stereo unspecified),3.54%
5,Cc1ccc(Oc2ncccc2/C=N/O)cc1,5.93%
6,Cc1cc(Cl)ccc1OC(C)C(=O)OCC(=O)Nc1ccc2[nH]c(=O)[nH]c2c1 (stereo unspecified),1.09%
7,CN(C)/C=C1\NC(=S)N(c2ccc(Cl)cc2)C1=O,17.9%
8,COc1ccc(N2C(=O)/C(=C/c3cccnc3)NC2=S)cc1,3.24%
9,CCN1C(=O)/C(=C\N(C)C)NC1=S,12%
10,COc1ccc(N2C(=O)/C(=C/c3cccs3)NC2=S)cc1,9.24%
11,Cc1cccc(C)c1NC(=O)C1CCN(S(C)(=O)=O)CC1,-16.2%
12,O=C(O)c1cc(O)c2c(c1)C(=O)c1cccc(O)c1C2=O,28.8%
13,O=C1C=C(O)c2cccc(O)c2C1=O,0.71%
14,CNC(=O)c1sc(=S)n(-c2ccc(OC)cc2)c1N,3.75%
15,Cc1cccc(-c2ncc(S(=O)(=O)C(C)(C)C)c(N)n2)c1,-7.62%
16,CC(=O)Nc1ccc(N(C(=O)CNC(=O)c2ccco2)C(C(=O)NCc2ccco2)c2ccccc2F)cc1 (stereo unspecified),4.97%
17,Cc1cccc(C(=O)NC(C)c2ccc(-n3ccnc3)cc2)c1C (stereo unspecified),5%
18,COc1ccc([N+](=O)[O-])cc1NC(=O)C(C)NNC(=O)c1cccc([N+](=O)[O-])c1 (stereo unspecified),4.39%
19,CN(C)C=Nc1ccc(Cl)c(Cl)c1,2.39%
20,CN(C)C=Nc1ccc2nn(-c3ccccc3)nc2c1,6.6%
21,Cc1c(C(c2cc(O)ccc2O)c2c(C)n(C)n(-c3ccccc3)c2=O)c(=O)n(-c2ccccc2)n1C,-9.5%

row,SMILES,inhibition
1,CCCN(C(=O)c1cccs1)c1c(N)n(Cc2ccccc2)c(=O)[nH]c1=O,4.88%
2,CSc1ncccc1C(=O)Nc1cc(C)ccn1,11.2%
3,COc1ccc(CC(=O)NCC2CCCN(Cc3ccc(F)c(OC)c3)C2)cc1 (stereo unspecified),-1.16%
4,CC1=C(C(=O)N2CCOCC2)CC(CC(=O)NC2CCCC2)C(=O)N1Cc1ccc(F)cc1 (stereo unspecified),14.4%
5,COc1cccc(NC(=O)NNC(=O)COc2ccc3ccccc3c2)c1,2.17%
6,COc1ccc(NC(=O)NNC(=O)COc2ccc3ccccc3c2)cc1,5.22%
7,COc1ccc(NC(=O)NNC(=O)COc2ccc3cc(Br)ccc3c2)cc1,9.2%
8,COc1ccc2cc(OCC(=O)NNC(=O)Nc3ccc(OC)c(OC)c3)ccc2c1,17.7%
9,COc1ccc(C(=O)N2CCNC(=O)C2CC(=O)Nc2cccc(Cl)c2Cl)cc1 (stereo unspecified),-0.3%
10,O=Cc1cn(-c2ccccc2)nc1-c1cccc([N+](=O)[O-])c1,6.3%
11,COc1ccc(C2NN=C(c3ccc(C)cc3)S2)cc1OC (stereo unspecified),-0.47%
12,COc1ccc(C2NN=C(c3ccc(C)cc3)S2)cc1 (stereo unspecified),7.81%
13,COc1ccc(NC(=O)CC2C(=O)NCCN2C(=O)c2ccccc2)cc1 (stereo unspecified),6.95%
14,CC(=O)N(C(C)=O)c1nc(-c2ccccc2)cn1/N=C/c1ccccc1,7.71%
15,Nc1nc(-c2ccccc2)cn1/N=C/c1ccccc1,3.51%
16,Cc1ccc(S(=O)(=O)CCC(=O)Nc2nc(-c3cccnc3)cs2)cc1,-10.2%
17,CCCc1nn2c(=O)cc(CSCC(=O)Nc3ccc(OC)cc3)nc2s1,1.76%
18,Cc1nnc(N2C(=O)C(O)=C(C(=O)c3ccco3)C2c2cccc3ccccc23)s1 (stereo unspecified),7.61%
19,CC(C)(O[C@@H]1O[C@H](CO)[C@@H](O)[C@H](O)[C@H]1O)[C@H]1Cc2cc3ccc(=O)oc3cc2O1,3.49%
